# Experiments:
# Assay in all cases: PBM binding z-score (relative to random genomic background probes); higher = stronger binding; sequences stand for … in GC…GCGATTGACAGCGTAGAATGAAGG
# [1] = tested on: FXR:RXRa (NR concentration 270 nM, RXRa partner concentration 90 nM)
# Outline: (§1)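 Binding z-scores were set against random background probes. The data came from custom Agilent 4×180K protein-binding microarrays carrying double-stranded probes with 34-nt variable regions, incubated 1 h with ligand-free nuclear receptor dimers. Partner-specific antibodies detected binding, and scanned fluorescence was regression-normalized.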
# [2] = tested on: LXRa:RXRa (NR concentration 270 nM, RXRa partner concentration 90 nM)
# Outline: as §1
# [3] = tested on: LXRa homodimer (NR concentration 270 nM)
# Outline: as §1
# [4] = tested on: LXRb:RXRa (NR concentration 270 nM, RXRa partner concentration 90 nM)
# Outline: as §1
# [5] = tested on: LXRb homodimer (NR concentration 270 nM)
# Outline: as §1
# [6] = tested on: PPARa:RXRa (NR concentration 270 nM, RXRa partner concentration 90 nM)
# Outline: as §1
# [7] = tested on: PPARg:RXRa (NR concentration 180 nM, RXRa partner concentration 90 nM)
# Outline: as §1
# [8] = tested on: PPARg:RXRa 270nM:90nM, anti-RXR (NR concentration 270 nM, RXRa partner concentration 90 nM)
# Outline: as §1
# [9] = tested on: PPARg:RXRa 30nM:10nM, anti-RXR (NR concentration 30 nM, RXRa partner concentration 10 nM)
# Outline: as §1
# [10] = tested on: PPARg:RXRa 90nM:30nM, anti-RXR (NR concentration 90 nM, RXRa partner concentration 30 nM)
# Outline: as §1
# [11] = tested on: PPARg:RXRa DBDmut IVT, anti-RXR (DBD mutation: RXRa K156A/R161A, NR concentration 270 nM, RXRa partner concentration 90 nM)
# Outline: as §1
# [12] = tested on: PPARg:RXRa IVT, anti-PPARg (NR concentration 270 nM, RXRa partner concentration 90 nM)
# Outline: as §1
# [13] = tested on: PPARg DBDmut:RXRa IVT, anti-PPARg (DBD mutation: PPARg1 K132A/R137A, NR concentration 270 nM, RXRa partner concentration 90 nM)
# Outline: as §1
# [14] = tested on: PPARg DBDmut IVT, anti-PPARg (DBD mutation: PPARg1 K132A/R137A, NR concentration 270 nM)
# Outline: as §1
# [15] = tested on: PPARg homodimer (NR concentration 180 nM)
# Outline: as §1
# [16] = tested on: PXR:RXRa (NR concentration 270 nM, RXRa partner concentration 90 nM)
# Outline: as §1
# [17] = tested on: PXR homodimer (NR concentration 270 nM)
# Outline: as §1
# [18] = tested on: RARa:RXR (NR concentration 270 nM, RXRa partner concentration 90 nM)
# Outline: as §1
# [19] = tested on: RARa homodimer (NR concentration 270 nM)
# Outline: as §1
# [20] = tested on: RARb:RXRa (NR concentration 270 nM, RXRa partner concentration 90 nM)
# Outline: as §1
sequence,measurement,setting,value
CTGACTGGGGCATAAGGTTACCATAAGCCAGCCC,PBM binding z-score,[1],0.671
same,PBM binding z-score,[2],2.05
same,PBM binding z-score,[3],0.0158
same,PBM binding z-score,[4],1.61
same,PBM binding z-score,[5],-0.345
same,PBM binding z-score,[6],2.69
same,PBM binding z-score,[7],3.2
same,PBM binding z-score,[8],3.99
same,PBM binding z-score,[9],2.16
same,PBM binding z-score,[10],3.9
same,PBM binding z-score,[11],4.6
same,PBM binding z-score,[12],4.79
same,PBM binding z-score,[13],0.707
same,PBM binding z-score,[14],-0.07
same,PBM binding z-score,[15],1.02
same,PBM binding z-score,[16],0.767
same,PBM binding z-score,[17],-0.461
same,PBM binding z-score,[18],1.62
same,PBM binding z-score,[19],-0.242
same,PBM binding z-score,[20],1.94
ATACCAAGGTGATCGTGTGGTCGTTGATACTAAC,PBM binding z-score,[1],0.493
same,PBM binding z-score,[2],0.0735
same,PBM binding z-score,[3],-0.0332
same,PBM binding z-score,[4],0.23
same,PBM binding z-score,[5],-0.176
same,PBM binding z-score,[6],0.206
same,PBM binding z-score,[7],0.285
same,PBM binding z-score,[8],0.406
same,PBM binding z-score,[9],-0.115
same,PBM binding z-score,[10],-0.212
same,PBM binding z-score,[11],0.658
same,PBM binding z-score,[12],0.953
same,PBM binding z-score,[13],0.0763
same,PBM binding z-score,[14],0.561
same,PBM binding z-score,[15],0.519
same,PBM binding z-score,[16],0.0212
same,PBM binding z-score,[17],-0.0663
same,PBM binding z-score,[18],0.0038
same,PBM binding z-score,[19],0.00751
same,PBM binding z-score,[20],0.737
AATACAGGCTCACTAGGCCAGAGTAGGTACGAAT,PBM binding z-score,[1],-0.561
same,PBM binding z-score,[2],-0.71
same,PBM binding z-score,[3],-0.282
same,PBM binding z-score,[4],-0.839
same,PBM binding z-score,[5],-0.695
same,PBM binding z-score,[6],-0.441
same,PBM binding z-score,[7],0.692
same,PBM binding z-score,[8],0.176
same,PBM binding z-score,[9],0.027
same,PBM binding z-score,[10],-0.114
same,PBM binding z-score,[11],0.83
same,PBM binding z-score,[12],1.96
same,PBM binding z-score,[13],0.786
same,PBM binding z-score,[14],0.55
same,PBM binding z-score,[15],-0.108
same,PBM binding z-score,[16],-0.759
same,PBM binding z-score,[17],-0.466
same,PBM binding z-score,[18],-0.759
same,PBM binding z-score,[19],-0.709
same,PBM binding z-score,[20],-0.981
CGAACTAGGTCAGAACAGGACAATGAAGGATGAT,PBM binding z-score,[1],1.42
same,PBM binding z-score,[2],1.2
same,PBM binding z-score,[3],0.0697
same,PBM binding z-score,[4],0.618
same,PBM binding z-score,[5],-0.134
same,PBM binding z-score,[6],3.06
same,PBM binding z-score,[7],5.27
same,PBM binding z-score,[8],4.32
same,PBM binding z-score,[9],1.93
same,PBM binding z-score,[10],3.26
same,PBM binding z-score,[11],6.72
same,PBM binding z-score,[12],7.28
same,PBM binding z-score,[13],2.05
same,PBM binding z-score,[14],0.683
same,PBM binding z-score,[15],0.602
same,PBM binding z-score,[16],1.23
same,PBM binding z-score,[17],0.343
same,PBM binding z-score,[18],0.703
same,PBM binding z-score,[19],0.399
same,PBM binding z-score,[20],2.98
TCATATAGGTAAACAGGTGAATGTCCGTAAGTTA,PBM binding z-score,[1],0.832
same,PBM binding z-score,[2],1.18
same,PBM binding z-score,[3],1.02
same,PBM binding z-score,[4],0.963
same,PBM binding z-score,[5],0.0472
same,PBM binding z-score,[6],2.02
same,PBM binding z-score,[7],2.31
same,PBM binding z-score,[8],3.18
same,PBM binding z-score,[9],3.86
same,PBM binding z-score,[10],3.58
same,PBM binding z-score,[11],4.88
same,PBM binding z-score,[12],4.45
same,PBM binding z-score,[13],1.34
same,PBM binding z-score,[14],1.04
same,PBM binding z-score,[15],1.16
same,PBM binding z-score,[16],0.702
same,PBM binding z-score,[17],0.0773
same,PBM binding z-score,[18],1.09
same,PBM binding z-score,[19],0.858
same,PBM binding z-score,[20],0.708
GCTCGGAGGACAAGGTCTGAGCTTTGTCCGTAGA,PBM binding z-score,[1],-0.67
same,PBM binding z-score,[2],-0.493
same,PBM binding z-score,[3],-0.867
same,PBM binding z-score,[4],-0.602
same,PBM binding z-score,[5],-1.01
same,PBM binding z-score,[6],-0.36
same,PBM binding z-score,[7],-1.05
same,PBM binding z-score,[8],-0.462
same,PBM binding z-score,[9],-1.11
same,PBM binding z-score,[10],-1
same,PBM binding z-score,[11],-0.275
same,PBM binding z-score,[12],-0.493
same,PBM binding z-score,[13],-0.968
same,PBM binding z-score,[14],-1.01
same,PBM binding z-score,[15],-0.929
same,PBM binding z-score,[16],-0.656
same,PBM binding z-score,[17],-0.919
same,PBM binding z-score,[18],-0.399
same,PBM binding z-score,[19],-1.72
same,PBM binding z-score,[20],0.963

# — the supplement of paper PMC6555819
